BaF3 tox – parental Ba/F3 cell viability inhibition, counter-screen for JAK2V617F inhibitor project, murine pro-B, CellTiter-Glo luminescence. CellTiter-Glo ATP luminescence. inhibition, % at 5.6 µM. hit rate 1.1% among 220,000;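 active = inhibition above a per-campaign cutoff, the mean inhibition of all tested compounds plus 3 SD, cut at about 27% in these data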
Ba/F3 V617F tox – reduced viability of JAK2V617F-dependent Ba/F3 cells, primary screen, JAK2V617F inhibitor project, cell-based, Ba/F3 EpoR-JAK2V617F, luminescence; hit rate 1.1% among 220,000; ATP luminescence; inhibition, % at 5.6 µM;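 active = inhibition above the campaign mean plus 3 SD over all tested compounds, cut at about 24% in these data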;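 note: cytokine-independent growth of Ba/F3 cells driven by EpoR plus mutant JAK2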
IEC-6 tox – cytotoxicity in IEC-6 intestinal epithelial cells, primary screen, cytotoxicity control for KLF5 inhibitor project, cell-based, luminescence. IEC-6 cytotoxicity, luminescence viability. inhibition, % at 5 µM. hit rate 0.78% among 290,000. AID 1825, 2009; in the data active = inhibition above about 22%
KLF5 inhibitor – KLF5 expression inhibitors, primary screen, DLD-1 cells, luminescence | DLD-1 KLF5 promoter-luciferase reporter | inhibition, % at 5 µM | hit rate 0.23% among 290,000;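 active = inhibition above a per-plate limit of that plate's mean compound inhibition plus 3 SD, cut at about 60% in these data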;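 note: higher means less KLF5 promoter-driven luciferase light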
aSyn 5UTR inh – MLPCN primary screen, SNCA 5' untranslated region; alpha-synuclein 5'UTR reporter, inhibitor activity; inhibition, % (tested at 7.5 µM); hit rate 0.82% among 300,000; AID 1813, 2009; in the data active = inhibition above about 60%;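 note: H4 neuroglioblastoma cells stably carrying SNCA 5'UTR luciferase fusion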
APP 5UTR inh – inhibitors of APP translation via 5'UTR reporter, primary screen, APP 5'UTR luciferase, SH-SY5Y cells; SH-SY5Y APP 5'UTR-luciferase reporter, luminescence; inhibition, % at 2 µM; hit rate 0.82% among 190,000; AID 1285, 2008;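 active = inhibition above a set limit, derived from the sample mean plus 3 SD, cut at about 45% in these data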
Numbers stand for hits; n = inactive; x = no result shown. The list is not random: actives were taken first. Their share in the collection is about 2.2%.

SMILES | BaF3 tox | Ba/F3 V617F tox | IEC-6 tox | KLF5 inhibitor | aSyn 5UTR inh | APP 5UTR inh
Cc1nc(NC(=O)c2ccccc2)sc1-c1csc(N)n1 | 69 | 61 | n | n | n | n
Cc1nc2ccc(Br)cc2c(=O)n1Cc1cccs1 | x | x | x | x | n | x
COc1cc(NC(=O)c2ccc([N+](=O)[O-])o2)ccc1NC(=O)c1cccs1 | n | n | n | n | n | n
COc1ccc(Cn2c(-c3ccc(OC)cc3)nc3ccccc32)cc1 | n | n | n | n | n | n
O=C(O)c1cccc(COc2ccccc2Cl)c1 | x | x | x | x | 103.3 | x
CCOc1cc(N2CCOCC2)c(OCC)cc1NS(=O)(=O)c1cc(NC(C)=O)ccc1OC | x | x | n | n | n | x
COc1cccc(-c2cc(C(F)(F)F)n3nc(N)nc3n2)c1 | n | n | n | n | n | n
CC1(c2ccc([N+](=O)[O-])cc2)NC(=O)NC1=O (centres undefined) | x | x | n | n | n | x
Cc1c(Cl)cccc1N1C(=O)c2ccccc2C1=O | n | n | n | n | n | 68.2
CC(C)(CNC(=O)Cc1ccc(Br)cc1)N1CCOCC1 | x | x | n | n | n | x
O=C(CCCCCNC(=O)N1CCn2c1nc1ccccc12)N[C@@H](Cc1ccccc1)C(=O)O | x | x | n | n | n | x
Cc1ccc(/C=C2\CCC3=C2OC(N)=C(C#N)C3c2ccc(C)cc2)cc1 (centres undefined) | n | n | n | n | n | 46.9
CCCCCCN1CC(O)=C(c2ccccc2)C1=N | n | n | n | n | n | n
Cc1cc(C)c2[nH]c(=O)c(CN(CC3CCCO3)C(=S)Nc3ccccc3)cc2c1 (centres undefined) | n | n | n | n | n | x
O=C(Cc1ccc(Cl)cc1)Nc1cc(S(=O)(=O)N2CCOCC2)ccc1N1CCCC1 | n | n | n | n | n | n
COc1cc(NC(=O)N2CCNC2=O)cc(C(=O)Nc2cccc(C(F)(F)F)c2)c1 | x | x | x | x | 67.6 | x
Cc1cc(=O)[nH]c(N=N/C(=N/Nc2ccc(O)cc2)c2ccccc2)n1 | n | n | n | n | n | n
Cc1cc(C)c[n+](C(C)C(=O)c2ccc(-c3ccccc3)cc2)c1 (centres undefined) | 65 | 66 | n | n | n | n
C/C(=N\NC(=S)NCc1ccccc1)c1ccco1 | 67.2 | n | n | n | n | n
CC(C)c1ccc(S(=O)(=O)/N=C2/C=C(Sc3ncn[nH]3)C(=O)c3ccccc32)cc1 | 74 | 54 | 39 | n | x | n
Cc1ccc(Cl)cc1N1CCN(C(CC(C)C)c2nnnn2CC2CCCO2)CC1 (centres undefined) | n | n | n | n | n | n
CCN(CC)c1ccc(/C=N/NC(=O)c2ccc3nc[nH]c3c2)c(O)c1 | n | n | n | n | 93 | x
O=C(Nc1ccccc1)NN(C(=O)CCl)c1ccccc1 | x | x | n | n | n | x
Cc1cc(C)n(-c2ccc(NC(=O)C3CCCCN3Cc3cccc4c3OCO4)cc2)n1 (centres undefined) | x | x | n | n | n | x
Fc1ccc(CN2CCCCCCC2)cc1 | n | n | n | n | n | n
SMILES | BaF3 tox | Ba/F3 V617F tox | IEC-6 tox | KLF5 inhibitor | aSyn 5UTR inh | APP 5UTR inh
Cc1c(C#N)c(NC(=O)CCl)n(Cc2ccc(F)cc2)c1C | n | n | n | n | n | n
Cc1cc(C(=O)N/N=C/c2cc(Br)cc(Br)c2OC(=O)c2cccc(F)c2)n[nH]1 | n | n | n | n | 70.0 | n
CCOc1cc(C2C(C#N)=C(N)OC(C)=C2C(C)=O)c(Br)c(Br)c1OC(C)C (centres undefined) | n | n | n | n | n | 66
O=C(/C=C\Nc1ccc(Cl)cn1)c1ccc(Br)cc1 | n | n | n | n | n | n
C(#Cc1ccccc1)C[N+]1(CC#Cc2ccccc2)CCCC1 | 71 | 87 | n | n | n | n
COc1cc(C(=O)NC(=S)N(C)Cc2ccccc2)cc(OC)c1OC | n | n | n | n | n | n
Cc1ccc(C(OCC(C)(C)C[N+](C)(C)C)c2ccccc2)cc1 (centres undefined) | 58 | 27 | n | n | n | n
CCOC(=O)N1CCN(c2c(NCc3ccc(F)cc3)c(=O)c2=O)CC1 | 31 | n | n | n | n | x
CCOC(=O)c1c(S(=O)(=O)NCc2ccco2)c(C)n(C)c1C | x | x | n | n | n | x
CCOc1ccc(OCc2cccc(C(=O)N/N=C/c3cccnc3)c2)cc1 | n | n | n | n | 87.0 | n
CCCNC(=O)COC(=O)c1ccccc1C(=O)c1ccc(Cl)c([N+](=O)[O-])c1 | n | n | n | n | n | n
C=C1CCN([C@@H](CC(C)C)C(=O)NCCC(C)C)S(=O)(=O)c2ccccc21 | x | x | x | x | n | x
CC1CCCC(NC(=O)COC(=O)CN2C(=O)C3CCCCC3C2=O)C1C (centres undefined) | n | n | n | n | n | 66
COc1ccc2c(CC(=O)NC(Cc3ccc(Cl)cc3)C(=O)O)cc(=O)oc2c1C (centres undefined) | x | x | n | n | n | x
COc1ccc(NC(=O)CCOc2ccccc2C)cc1S(=O)(=O)N1CCCCC1 | x | x | x | x | n | x
Cc1cc(C)c(Cn2cnc(-c3ccc([N+](=O)[O-])cc3)c2)c(C)c1 | n | n | n | n | n | n
O=C(NC(=S)Nc1ccc(CN2CCOCC2)cc1)c1ccc2c(c1)OCCO2 | n | n | n | n | n | x
COc1cc(C(=O)Oc2ccccc2/C=N/NC(=O)c2ccc(Cl)cc2)cc(OC)c1OC | n | n | n | n | n | n
NC(=S)n1[nH]c(-c2ccc([N+](=O)[O-])cc2)c(N=Nc2ccccc2[N+](=O)[O-])c1=O | 46.0 | n | n | n | x | n
NS(=O)(=O)c1ccc(CCNc2ncnc3sccc23)cc1 | 43 | 33 | n | n | n | n
Fc1ccccc1CNc1ncnc2sccc12 | x | x | n | n | n | x
N#Cc1c(N)n(C2CCCCC2)c2nc3ccccc3nc12 | n | n | n | n | 62 | n
O=C(CCCN1C(=O)/C(=C/c2ccccc2Cl)SC1=S)NNC(=O)c1ccc(Cl)cc1Cl | n | n | n | n | 71 | x
O=C(Oc1ccc(Br)cc1C(=S)N1CCCCC1)c1cc([N+](=O)[O-])cc([N+](=O)[O-])c1 | n | n | n | n | n | 50
O=C(NC(=S)NNC(=O)c1cnccn1)c1ccc(F)cc1 | n | n | n | n | 70 | n
SMILES | BaF3 tox | Ba/F3 V617F tox | IEC-6 tox | KLF5 inhibitor | aSyn 5UTR inh | APP 5UTR inh
CC(C)(C)c1cc(CCC(=O)NNC(=S)NC(=O)c2ccccc2)cc(C(C)(C)C)c1O | n | n | n | n | 65.8 | n
Nc1ncnc2c1ncn2[C@@H]1O[C@H](CO)[C@@H](O)[C@@H]1O | x | x | x | x | n | x
O=C(C1CCCO1)N1CCN(C(=S)Nc2ccc(Cl)cc2)CC1 (centres undefined) | 30 | 39 | n | n | n | n
Cc1ccc(Cl)c(NC(=O)COC(=O)c2ccccc2C(=O)c2ccc(Cl)c([N+](=O)[O-])c2)c1Cl | n | n | n | n | n | 52
COc1ccc(/C=N/NC(=O)c2cccnc2)cc1CSc1nc2ccccc2s1 | n | n | n | n | n | 54.5
COc1ccc(C(C)=O)cc1COC(=O)CNC(=O)c1cc(C)cc(C)c1 | 38 | 70 | n | n | n | n
CCCC(=O)Nc1sc2c(c1C#N)CCCCC2 | n | n | n | n | n | n
CCOC(=O)c1c(C)oc2cc(Cl)c(O)c(CN(C)C)c12 | n | n | n | n | n | x
O=C(COc1ccccc1)Nc1ccc(-c2nnc(-c3ccco3)o2)cc1 | n | n | n | n | n | n
CS(=O)(=O)c1ccc(Cl)c(NC(=O)C2CCCN(C(=O)c3ccc(Cl)cc3)C2)c1 (centres undefined) | x | x | x | x | n | x
